Source: PubChem BioAssay
The full list was thinned out, with hits kept by preference.
AmpC inh detg: qHTS Inhibitors of AmpC Beta-Lactamase (assay with detergent) | P00811 | AmpC hydrolysis of nitrocefin, absorbance 480 nm, 0.01% Triton | Potency, µM (doses to about 114 µM), most hits filed as inhibitors | 370,000 tested, 0.041% active; note: nearly all actives have a fitted effect of over 25% in size
Target sequence (P00811 whole entry, looked up): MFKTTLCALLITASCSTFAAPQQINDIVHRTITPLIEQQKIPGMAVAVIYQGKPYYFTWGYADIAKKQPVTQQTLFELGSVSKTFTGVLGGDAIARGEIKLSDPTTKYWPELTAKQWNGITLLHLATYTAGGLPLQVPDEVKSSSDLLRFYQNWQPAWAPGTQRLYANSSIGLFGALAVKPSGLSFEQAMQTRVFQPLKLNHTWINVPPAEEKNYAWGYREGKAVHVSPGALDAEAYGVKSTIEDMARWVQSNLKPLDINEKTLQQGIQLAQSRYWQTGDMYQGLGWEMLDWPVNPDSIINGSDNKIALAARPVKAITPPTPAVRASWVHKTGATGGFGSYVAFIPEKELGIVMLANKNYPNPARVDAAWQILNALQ
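AmpC (5.3 nM in the dispensed reagent) in 20 mM phosphate pH 7.0 with 0.01% (detergent screen) or 0.0001% Triton X-100 was preincubated with compounds for 15 min at room temperature. Nitrocefin was then added from an 800 uM solution, and hydrolysis was followed at 480 nm.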
AMA1 RON2 block: qHTS for Inhibitors of AMA1-RON; Towards Development of Antimalarial Drug Lead: Primary Screen; 360,000 tested, 0.2% active; AlphaScreen AMA1-biotinylated RON2 peptide binding; Plasmodium falciparum AMA1 (3D7) - RON2 peptide interaction; Potency, µM (series often up to 58.2 µM), actives largely listed as inhibitors; note: nearly all actives have a fitted effect of over 45% in size
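AMA1 (3D7) with his tag at 25 nM final met compounds first, then biotinylated RON2 peptide at 25 nM; detection used donor plus acceptor beads, 10 µg/mL apiece, read by AlphaScreen after 30 min at room temperature.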
AmpC no deterg: qHTS Inhibitors of AmpC Beta-Lactamase (assay without detergent). Potency, µM (titrated, usually from 57.1 µM), usual class: inhibitors. AID 485341, 2010. AmpC nitrocefin hydrolysis, absorbance 480 nm, 0.0001% Triton. P00811. 330,000 tested, 0.52% active; note: nearly all actives have a fitted effect of over 20% in size
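AmpC (5.3 nM in the dispensed reagent) in 20 mM phosphate pH 7.0 with 0.01% (detergent screen) or 0.0001% Triton X-100 was preincubated with compounds for 15 min at room temperature. Nitrocefin was then added from an 800 uM solution, and hydrolysis was followed at 480 nm.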
CHX counter: Cycloheximide Counterscreen for Small Molecule Inhibitors of Shiga Toxin; cell reporter, cycloheximide protein synthesis inhibition counterscreen; max response, %; 300,000 tested, 12% active; in the data active = max response mostly above about 13%, no sharp cut-off; inactive = mostly below about 14%; note: read at 38.3 µM for the half of the compounds with a filed dose
Shiga inhibitor: A qHTS for Small Molecule Inhibitors of Shiga Toxin; Vero cells, Shiga toxin protein synthesis inhibition reporter; 290,000 tested, 9.2% active; inhibition, % at 38.7 µM; in the data active = inhibition mostly above about 28%, no sharp cut-off; inactive = mostly below about 43%
SARS PLpro yeast: qHTS of Yeast-based Assay for SARS-CoV PLP | AID 485353, 2010 | 330,000 tested, 0.19% active | Potency, µM (highest dose often 32.9 µM), hits mostly activators | S. cerevisiae expressing SARS-CoV PLpro, growth rescue; calls by dose curve; note: nearly all actives have a fitted effect of over 55% in size
Each line names hits and unclear results; the compound was inactive in the other large screens. Unless noted, calls come from the whole dose curve; as a rule, active = well fitted curve in the direction sought with a large enough effect; inconclusive = small, poorly fitted or top-dose-only effect, or another doubt; inactive = no such curve, though single readings can be large; an effect the other way counts as inactive or inconclusive.

COc1ccc(Cl)cc1NC(=S)NCc1ccccn1	AmpC inh detg inconclusive
CC1=CC(=C(C#N)C#N)C=C(C)N1CCN1CCNCC1	none
CC(C)(C)c1cc(C(=O)Nc2ccc(F)cc2)n(Cc2ccc(F)cc2)n1	CHX counter 26, Shiga inhibitor 43
c1ccc(-c2ccccn2)nc1	none
Cc1c(C(=O)N2CCc3ccccc32)oc2ccccc12	AmpC inh detg inconclusive, CHX counter 55, Shiga inhibitor 69
COc1cc2oc(=O)cc(-c3ccc(-c4ccc(O)cc4)cc3)c2c(OC)c1OC	SARS PLpro yeast inconclusive (no result: AmpC inh detg)
C=CCN=c1scc(-c2ccccc2)n1/N=C/c1ccccn1	AMA1 RON2 block inconclusive, CHX counter 20, Shiga inhibitor active
CC1CCc2c(sc3nc(C(C)(C)C)nc(N4CCN(C(=O)CCl)CC4)c23)C1 (stereo not given)	AmpC inh detg inconclusive, CHX counter 20, Shiga inhibitor 46
C(=N\N=C\c1cccnc1)/c1cccnc1	CHX counter 40, Shiga inhibitor 26
COC(=O)c1ccc(CNC(=O)c2ccc3c(c2)OCCO3)cc1	CHX counter 19
O=C(NCCNC(=O)c1ccco1)c1ccco1	none
COc1ccc(-c2csc(-n3cccn3)n2)cc1	CHX counter 62, Shiga inhibitor 66
COCCNC(=S)N1CCN(c2nc(-c3ccc(Cl)cc3)cs2)CC1	none
CCc1ccc(NC(=S)Nn2cnnc2)cc1	none
CCNC(=O)O/N=C(\C)c1sc(-c2ccccc2)nc1C	CHX counter 39, Shiga inhibitor 61
Cc1cccc(C)c1NC(=O)CNC(=O)Cc1c[nH]c2ccccc12	none (no result: CHX counter, Shiga inhibitor)
CC(=O)Nc1ccc(NC(=O)CSc2ccc(C)cc2)cc1	none
O=C(O)c1ccccc1NC(=O)c1cc2ccccc2oc1=O	none
O=C(CCCc1ccccc1)NCCc1ccccc1	CHX counter 45, Shiga inhibitor 84
COCC(C)n1c(C)cc(C(=O)COC(=O)c2c(C)nn(-c3ccccc3)c2C)c1C (stereo not given)	none
O=C(Nc1ccccc1O)c1ccccc1O	CHX counter 32, Shiga inhibitor 53
CCOC(=O)N1CCN(C(=O)C2CC(c3ccccc3OC)=NO2)CC1 (stereo not given)	none
COc1ccccc1-n1nc(C(=O)O)c2ccccc2c1=O	AmpC inh detg inconclusive
c1ccc(-c2cc(CSc3nc4ccccc4[nH]3)on2)cc1	AmpC inh detg inconclusive
Brc1cc2c(cc1-c1nc3ccccc3s1)OCO2	CHX counter 33, Shiga inhibitor 65
CCCNC(=O)C(Cc1ccc(I)cc1)NC(=O)c1ccc2ccccc2n1 (stereo not given)	none (no result: CHX counter, Shiga inhibitor)
Cc1ccc(S(=O)(=O)N2C[C@H]3n4c(=O)ccc(=O)n4C[C@H](OC(=O)Nc4cccs4)[C@@]3(O)C2)cc1	none (no result: AmpC inh detg, AmpC no deterg, CHX counter, Shiga inhibitor, SARS PLpro yeast)
Cc1ccc(CNC(=O)Cn2nnc(C(=O)Nc3cccc(C)c3C)c2N)cc1	none
CCCCNC(=S)N=Nc1c(O)[nH]c2ccccc12	AmpC inh detg inconclusive, Shiga inhibitor 118
CCCc1ccc(OCC(=O)O)cc1	none
Cc1ccc(COc2ccc(CNCCCN3CCCCCC3=O)cc2)cc1	CHX counter 26, Shiga inhibitor 70
Cc1onc(-c2ccccc2)c1C(=O)N1CCN(c2ccccn2)CC1	none
COc1cc2c(cc1NC(=O)COC(=O)C(CCSC)NC(=O)c1ccccc1Cl)oc1ccccc12 (stereo not given)	Shiga inhibitor active
C/C(CC(=O)Nc1c(C)cc(C)cc1C)=N\NC(=O)OC(C)(C)C	CHX counter 25, Shiga inhibitor 79
COC(=O)c1ccc(NC(=O)CSc2ccccn2)cc1	CHX counter 58, Shiga inhibitor 36
CCOC(=O)CSC1=NC(=O)/C(=C/c2ccc(OC)cc2)S1	CHX counter 22.1, Shiga inhibitor 61.4
CCC1=NN2C(=N)/C(=C\c3cccn3-c3ccc(Cl)cc3)C(=O)N=C2S1	AmpC inh detg inconclusive, AmpC no deterg 0.89µM
COc1ccccc1S(=O)(=O)N(C)C[C@@H]1OCc2cnnn2CCCC(=O)N([C@H](C)CO)C[C@@H]1C	none (no result: AmpC inh detg, AmpC no deterg, CHX counter, Shiga inhibitor, SARS PLpro yeast)
